Results reported in PubChem BioAssay AID2590 (National Center for Advancing Translational Sciences (NCATS), 2010).
“And” between values parts separate entries of the source, which are not always exact repeats. Equal entries are not always repeated. Records with an inconclusive call do not appear. The source made the active and inactive calls. Calls follow the shape of the dose curve; as a rule, active = well fitted curve in the direction sought with a large enough effect; inconclusive = small, poorly fitted or top-dose-only effect, or another doubt; inactive = no such curve, though single readings can be large or run the other way.

What follows are compounds tested against Lysosomal acid glucosylceramidase (Homo sapiens) (UniProt P04062) (assay: qHTS Assay for Inhibitors and Activators of N370S glucocerebrosidase as a Potential Chaperone Treatment of Gaucher Disease: Primary Screen Confirmation). Conditions: N370S glucocerebrosidase enzyme activity, fluorogenic substrate; series mostly up to 54 µM.
Sequence of Lysosomal acid glucosylceramidase (Homo sapiens) (P04062 whole entry N409S): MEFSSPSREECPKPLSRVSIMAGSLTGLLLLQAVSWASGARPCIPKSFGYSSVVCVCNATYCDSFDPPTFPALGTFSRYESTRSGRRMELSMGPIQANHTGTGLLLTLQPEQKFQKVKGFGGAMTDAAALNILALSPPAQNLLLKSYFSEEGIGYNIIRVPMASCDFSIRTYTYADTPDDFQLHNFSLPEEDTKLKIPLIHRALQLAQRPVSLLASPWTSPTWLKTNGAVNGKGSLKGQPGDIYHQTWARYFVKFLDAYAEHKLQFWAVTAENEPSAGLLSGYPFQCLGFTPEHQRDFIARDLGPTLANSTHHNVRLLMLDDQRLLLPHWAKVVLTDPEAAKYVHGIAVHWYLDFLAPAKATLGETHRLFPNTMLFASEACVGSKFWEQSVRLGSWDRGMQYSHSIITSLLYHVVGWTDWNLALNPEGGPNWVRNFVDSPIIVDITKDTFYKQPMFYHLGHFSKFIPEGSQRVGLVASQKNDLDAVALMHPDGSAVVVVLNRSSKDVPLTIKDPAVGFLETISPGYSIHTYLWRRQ
Description: NIH Chemical Genomics Center [NCGC]
NIH Molecular Libraries Probe Production Centers Network [MLPCN]
Assay Submitter (PI): Wei Zheng
Glucocerebrosidase (GC) catalyzes the hydrolysis of beta-glucocerebroside to glucose and ceramide in lysosomes. Mutations in the glucocerebrosidase gene result in Gaucher disease, an autosomal recessive lysosomal storage disorder. Many of the mutations encountered in patients with Gaucher disease are missense alterations that may cause misfolding, decreased stability and/or mistrafficking of this lysosomal protein. […] These inhibitors include iminosugar analogs and three non-iminosugar inhibitors identified from a previous HTS of 62,000 compounds with the wild type recombinant enzyme. However, the enhancement of enzyme activity by the chaperone action of an enzyme inhibitor must be balanced against the direct inhibition of the enzyme. An enzyme activator could also function as a chaperone by binding to the enzyme and helping to correct its misfolding and mistrafficking. While activators for GC have not yet been identified, they may have better therapeutic potential than inhibitors. Therefore the discovery and development of chemical activators may provide a new strategy for the chaperone therapy.
We have optimized a new assay using N370S mutant GC derived from the spleen of a Gaucher patient. […] In addition, the MLPCN compound library has expanded, which increases the chance of finding new and better probes.
NCGC Assay Protocol Summary:
This is a fluorogenic enzyme assay with 4-methylumbelliferyl-beta-D-glucopyranoside as the substrate and N370S glucocerebrosidase from human spleen homogenate as the enzyme preparation. Upon the hydrolysis of this fluorogenic substrate, the resulting product, […] which can be detected by a standard fluorescence plate reader. Data were normalized to the controls for basal activity (without enzyme) and 100% activity (with enzyme). The AC50 values were determined from concentration-response data modeled with the standard Hill equation.
Assay buffer: 50 mM citric acid (titrated with potassium phosphate to pH 5.0), 100 mM potassium chloride, 10 mM sodium chloride, 1 mM magnesium chloride, 0.01% Tween-20.
1536-well assay protocol:
(1) Add 2 ul/well of spleen homogenate (27 ug final)
(2) Add 23 nL compounds in DMSO solution. The final titration was 0.5 nM to 58 uM.
(3) Add 2 ul of substrate (1 mM final)
(4) Incubate at 37C for 40 min.
(5) Add 2 ul stop solution (1M NaOH and 1M Glycine mixture, pH 10)
(6) Detect the assay plate in a ViewLux plate reader (PerkinElmer) with Ex=365 nm and Em=440nm.
Keywords: Glucocerebrosidase, beta-glucosidase, Gaucher Disease, pharmacological chaperone, chaperone therapy, high throughput screening, glucocerebrosidase inhibitor, MLSMR, MLSCN, NIH Roadmap, qHTS and NCGC
Potency is read from the fitted curve at half-maximal effect.

SMILES	Potency
CC(C)(C)c1ccc(S(=O)(=O)N2CCN(c3nc(-c4cccs4)nc4ccccc34)CC2)cc1	1.3 µM (active) and 1.46 µM (active)
Cc1cccc(NC(=S)Nc2cccc(C)n2)n1	inactive
CN1CCN(CCCNC(=O)c2ccc(/C=C3\Oc4ccccc4N(Cc4ccccc4F)C3=O)cc2)CC1	inactive
O=S(=O)(c1ccc2c(c1)OCCO2)N1CCN(c2nc(-c3ccccc3)nc3ccccc23)CC1	3.2 µM (active)
Oc1cccc(Nc2nc(-c3ccccc3Cl)nc3ccccc23)c1	2.06 µM (active)
O=S(=O)(c1ccc(OC(F)(F)F)cc1)N1CCN(c2nc(-c3cccs3)nc3ccccc23)CC1	2.91 µM (active)
Cc1ccc(S(=O)(=O)N2CCN(c3nc(-c4cccs4)cc4ccccc34)CC2)cc1	3.26 µM (active)
Cc1ccc(Nc2cc(C)nc(-c3ccccc3)n2)cc1	4.11 µM (active)
COc1ccc2cc(C(=O)NCc3ccccc3)c(=O)oc2c1	inactive
O=S(=O)(c1cccc(Br)c1)N1CCN(c2nc(-c3cccs3)nc3ccccc23)CC1	2.53 µM (active)
Cc1ccc(S(=O)(=O)N2CCN(c3nc(-c4ccc(F)cc4)nc4cc(Cl)ccc34)CC2)cc1	inactive
O=S(=O)(c1ccsc1)N1CCN(c2nc(-c3cccs3)nc3ccccc23)CC1	1.03 µM (active)
Clc1ccccc1-c1nccc(NCc2ccccc2)n1	8.91 µM (active)
O=S(=O)(c1ccc2ccccc2c1)N1CCN(c2nc(-c3cccs3)nc3ccccc23)CC1	0.326 µM (active)
CCCCNC(=O)c1cc2c(=O)n3cccc(C)c3nc2s1	inactive
S=C(NCCCc1cnc[nH]1)NCCN(Cc1ccc(Cl)c(Cl)c1)c1ccc(Br)cn1	2.06 µM (active)
O=C(NCCN1CCOCC1)c1ccc(/C=C2\Sc3ccccc3N(Cc3ccccc3F)C2=O)cc1	7.3 µM (active)
O=S(=O)(c1cccc(C(F)(F)F)c1)N1CCN(c2nc(-c3cccs3)nc3ccccc23)CC1	6.35 µM (active)
S=C(NCCCc1cnc[nH]1)NCCCN(Cc1ccccc1)c1ccc(Br)cn1	5.79 µM (active)
COc1ccc(NC(=O)Nc2cccc(C)n2)c(OC)c1	inactive

SMILES	Potency
O=S(=O)(c1ccc(Cl)cc1)N1CCN(c2nc(-c3cccs3)nc3ccccc23)CC1	1.46 µM (active) and 1.13 µM (active) and 1.63 µM (active)
O=S(=O)(c1cccc2ccccc12)N1CCN(c2nc(-c3cccs3)nc3ccccc23)CC1	0.819 µM (active)
CCCCNC(=S)NCCCN(Cc1ccc(Cl)c(Cl)c1)c1ccc(Br)cn1	inactive
Cc1ccc(S(=O)(=O)N(C)CCCN(C)c2nc(-c3cccs3)nc3ccccc23)cc1	2.53 µM (active)
O=S(=O)(c1ccccc1)N1CCN(c2nc(-c3ccc(F)cc3)nc3cc(Cl)ccc23)CC1	inactive
CC1(C)CCc2cc(S(=O)(=O)N3CCN(c4nc(-c5cccs5)nc5ccccc45)CC3)ccc2O1	1.13 µM (active)
Cc1cccc(NC(=O)Nc2cccc(C#N)c2)n1	inactive
CCN(CC)c1ccc(Br)cn1	9.18 µM (active)
COC(=O)c1nc(N2CCN(S(=O)(=O)c3ccc(C)cc3)CC2)c2ccccc2n1	16.3 µM (active)
N#Cc1ccccc1S(=O)(=O)N1CCN(c2nc(-c3cccs3)nc3ccccc23)CC1	2.25 µM (active) and 1.13 µM (active)
CCOC(=O)c1ccccc1S(=O)(=O)N1CCN(c2nc(-c3cccs3)nc3ccccc23)CC1	0.366 µM (active)
N=c1c(S(=O)(=O)c2ccccc2)cc2c(=O)n3ccccc3nc2n1CCCN1CCOCC1	inactive
COc1ccc(CN(CCCN)c2ccc(Br)cn2)cc1	inactive
CCOc1ccccc1NC(=O)CN(c1ccc(C)cc1)S(=O)(=O)c1c(C)noc1C	inactive
CCOC(=O)c1ccc(Nc2cc(C)nc(-c3ccccc3)n2)cc1	10.3 µM (active)
CCCCN(CCCNC(=S)NCCCc1cnc[nH]1)c1ccc(Br)cn1	8.18 µM (active)
Cc1ccc(S(=O)(=O)N2CCN(c3nc(-c4cccs4)nc(C)c3C)CC2)cc1	2.84 µM (active)
S=C(NCCCc1cnc[nH]1)NCCCN(Cc1ccc(Cl)c(Cl)c1)c1ccc(Br)cn1	650 nM (active) and 579 nM (active)
Cc1ccc(S(=O)(=O)N2CCN(c3nc(C#N)nc4ccccc34)CC2)cc1	inactive
C#CCOCCOCCOCCNc1nc(N2CCN(C(=O)CCCCCCCCCCNC(=O)[C@H](CCCCN)n3cc(C)nn3)CC2)nc(N2CCN(C(=O)CCCCCCCCCCNC(=O)[C@H](CCCN=C(N)N)n3cc(C[C@@H](C)CC)nn3)CC2)n1	7.3 µM (active)
